Drawing on PubChem BioAssay AID504660 (National Center for Advancing Translational Sciences (NCATS), 2011), this text covers activation for 30 molecules.

Screen size: about 360,000 compounds; about 3,700 (1%) were called active. No stated cut-off is given here; in the data, active means activation above about 30%; inactive means the rest. Shown is part of a subset that was picked to be rich in actives.

The target of this experiment is D(1A) dopamine receptor (Homo sapiens) (UniProt P21728). Briefly: Allosteric Agonists of the Human D1 Dopamine Receptor: qHTS. Further: 0% is about no effect. As to conditions: HEK293 T-REx D1 cells, calcium flux, agonist mode; at 2 µM; hits give high values. From the text: NIH Chemical Genomics Center [NCGC] NIH Molecular Libraries Probe Centers Network [MLPCN] MLPCN Grant: NS064831-01 Assay Submitter (PI): David Sibley Dopamine receptors (DARs) are involved in the etiology and/or therapy of a number of neuropsychiatric and endocrine disorders. For instance, all receptor-based antiparkinsonian drugs work via stimulating the D1 DAR subtype whereas all FDA-approved antipsychotic agents are antagonists of this receptor. […] There are three different types of allosteric modulators that we are seeking, two of which will stimulate or augment receptor signaling, allosteric agonists and potentiators, while the third, allosteric antagonists, will attenuate receptor signaling. The present primary screening assay measures compound agonism by tracking calcium flux in a […], inducible Hek293 Trex D1 cell line.
Chain of D(1A) dopamine receptor (Homo sapiens) (P21728 whole entry, looked up): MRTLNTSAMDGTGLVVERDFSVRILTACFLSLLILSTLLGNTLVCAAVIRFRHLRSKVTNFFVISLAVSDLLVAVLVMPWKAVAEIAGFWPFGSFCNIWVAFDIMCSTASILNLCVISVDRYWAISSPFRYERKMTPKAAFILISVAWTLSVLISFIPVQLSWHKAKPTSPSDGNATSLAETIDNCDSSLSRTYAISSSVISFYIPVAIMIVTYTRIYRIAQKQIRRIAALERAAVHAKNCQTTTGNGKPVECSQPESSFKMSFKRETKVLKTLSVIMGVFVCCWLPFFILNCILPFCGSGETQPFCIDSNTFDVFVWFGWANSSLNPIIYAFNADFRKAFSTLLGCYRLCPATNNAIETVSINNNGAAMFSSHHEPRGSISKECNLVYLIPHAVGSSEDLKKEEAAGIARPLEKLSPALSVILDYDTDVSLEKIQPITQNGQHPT
Freshly passaged cells are plated in 1536 well black, clear bottom plates at a density of 4000 cells/well in 3 ul of complete media containing 1x tetracycline inducer. After an overnight incubation at […] in 5% CO2, cells are loaded with 2 ul of the no wash Calcium Assay Kit (ABD Bioquest) and incubated at room temperature for 30 to 90 minutes. Agonist read: A 10 cycle (1 second/cycle) baseline measurement is taken and then the FDSS online 1536 pintool delivers 23 nl of compound library (as well as dopamine controls) to the plate. The plate is measured for kinetically at 1 cycle/sec for 180 seconds and is considered to be the agonist portion of the assay (eg, compounds which activate a positive calcium response during this portion are flagged as potential agonists). Following the 180 second read, 1 ul of either an EC20 (positive modulation assay) or EC80 (negative modulation assay) is delivered by an onboard pipette head. Measurements are taken kinetically for an additional 180 seconds.
In the case of `CCCCC(=O)N/N=C/c1c(O)n(CC)c(=S)n(CC)c1=O`, the activation is 71.8% (active).

As for `CCCCCCCCCCCCn1ccc(=N)cc1`, the activation is 52.6% (active).

`COc1ccc(CNCCc2c[nH]c3ccccc23)cc1OC`: the activation was 12.6% (inactive).

In the case of `O=C(c1cc2nc(-c3ccccc3)cc(-c3ccccc3)n2n1)N1CCC2(CC1)OCCO2`, the activation is 1.75% (inactive).

Turning to `COc1ccc(Br)cc1CNCCc1cccc(Cl)c1`, the activation was 34.4% (active).

For the molecule `NCC(O)c1ccc(O)cc1` (stereo not given), the activation is 0.942% (inactive).

With `O=C1C2(Cl)C3(Cl)C4(Cl)C(Cl)(Cl)C5(Cl)C3(Cl)C1(Cl)C5(Cl)C24Cl` (stereo not given), the activation was 99.6% (active).

With `Cc1cccc(Cn2cccc(C(=O)Nc3ccc4c(c3)OCCO4)c2=O)c1`, the activation was 5.25% (inactive).

Consider `CC(Cc1ccccc1)NCCC(c1ccccc1)c1ccccc1` (stereo not given), for which the activation was 19.9% (inactive).

As to `COC(=O)C(c1ccccc1)N1CCCCCC1` (stereo not given), the activation was 40% (active).

For the molecule `COc1ccc(N=Cc2c(O)n(C)c(=O)[nH]c2=O)cc1`, the activation was 2.19% (inactive).

Turning to `COc1ccccc1N1CCN(C(CNC(=O)Oc2ccccc2)c2cccnc2)CC1` (stereo not given), the activation was 0.177% (inactive).

`CC(C)c1ccc(O)c(CN2CCN(c3ccccc3)CC2)c1`: the activation was 93% (active).

Regarding `Cc1ccc(NC(=O)N(Cc2ccc3c(c2)OCO3)C2CCN(Cc3ccccc3)CC2)cc1F`, the activation was 9.83% (inactive).

Consider `CCCCC(=O)N/N=C/c1c(O)n(CCC2=CCCCC2)c(=O)[nH]c1=O`, for which the activation is 2.44% (inactive).

In the case of `CCN1C(=O)C(=Cc2c(C)n(CC(=O)NCC3CCCO3)c3ccccc23)C(=O)N(CC)C1=S` (stereo not given), the activation is 8.52% (inactive).

Consider `COc1ccc(CN2CCN(c3ccccc3F)CC2)c(OC)c1`, for which the activation was 4.33% (inactive).

For the molecule `CC(=O)c1c(O)n(C2CCCCCC2)c(=O)[nH]c1=O`, the activation is 2.24% (inactive).

For `Oc1cc2c(cc1CN1CCN(c3ccccc3)CC1)OCO2`, the activation was 2.23% (inactive).

On to `CCCCC(=O)N/N=C/c1c(O)n(-c2ccccc2)c(=O)[nH]c1=O`, for which the activation was -0.172% (inactive).

As for `CCN1CCN(Cc2cc(OC)c3c(c2)OCO3)CC1`, the activation was 3.83% (inactive).

As for `NC(=O)Nc1cccc(C(F)(F)F)c1`, the activation is 1.22% (inactive).

On to `COc1ccc(CNCCc2ccc3c(c2)OCO3)c(OC)c1OC`, for which the activation is 11.4% (inactive).

As to `COc1ccc(-c2nn(CCC#N)cc2C(=O)O)cc1`, the activation was 2.02% (inactive).

Regarding `CN(C)c1nc(N(C)C)nc(N(C#N)CCCl)n1`, the activation is 1.85% (inactive).

Consider `COC(=O)N1C(c2ccccc2)C1c1ccccc1` (stereo not given), for which the activation is 6.43% (inactive).

As to `Cc1ccc(-n2c(/C=C/c3cccc(C(F)(F)F)c3)nc3ccccc3c2=O)cc1`, the activation is -0.792% (inactive).

As for `COc1ccc(C(=O)C2CN(C)CC2C(=O)c2ccc(OC)cc2)cc1` (stereo not given), the activation was 4.65% (inactive).

`Cc1cc2ccccn2c1C(C[N+](=O)[O-])c1c(F)cccc1Cl` (stereo not given): the activation was 0.11% (inactive).

Consider `CCN(CC)c1ccc([N+](=O)[O-])c2cccnc12`, for which the activation is 6.86% (inactive).
